# Reference: PMC12214610
# Assays:
# [1] = target: 14-3-3 protein eta (UniProt Q04917)
# [2] = target: Actin, cytoplasmic 2 (UniProt P63261)
# [3] = target: Rab11 family-interacting protein 1 (UniProt Q6WKZ4)
# [4] = target: Annexin A4 (UniProt P09525)
# [5] = target: Aspartate--tRNA ligase, cytoplasmic (UniProt P14868)
# [6] = target: Autonomous glycyl radical cofactor (UniProt P68066)
# [7] = target: Calreticulin (UniProt P27797)
# [8] = target: Casein kinase II subunit alpha (UniProt P68400)
# [9] = target: Chaperone protein DnaK (UniProt P0A6Y8)
# [10] = target: Charged multivesicular body protein 2b (UniProt Q9UQN3)
# [11] = target: DNA-binding protein HU-beta (UniProt P0ACF4)
# [12] = target: Dihydrolipoyl dehydrogenase (UniProt P0A9P0)
# [13] = target: Pyruvate dehydrogenase E1 component (UniProt P0AFG8)
# [14] = target: Dihydrolipoyllysine-residue succinyltransferase component of 2-oxoglutarate dehydrogenase complex (UniProt P0AFG6)
# [15] = target: Endoplasmic reticulum chaperone BiP (UniProt P11021)
# [16] = target: Peptidyl-prolyl cis-trans isomerase B (UniProt P23284)
# [17] = target: Fatty acid oxidation complex subunit alpha (UniProt P21177)
# [18] = target: Glutamate synthase [NADPH] small chain (UniProt P09832)
# [19] = target: Glycine--tRNA ligase beta subunit (UniProt P00961)
# [20] = target: Integration host factor subunit beta (UniProt P0A6Y1)
# [21] = target: Myosin-9 (UniProt P35579)
# [22] = target: Phenylalanine--tRNA ligase alpha subunit (UniProt P08312)
# [23] = target: Succinate--CoA ligase [ADP-forming] subunit alpha (UniProt P0AGE9)
# [24] = target: Transketolase 2 (UniProt P33570)
# [25] = target: Uncharacterized protein YqjD (UniProt P64581)
# [26] = target: Unconventional myosin-XVIIIa (UniProt Q92614)
# Calreticulin, sequence (P27797 whole entry): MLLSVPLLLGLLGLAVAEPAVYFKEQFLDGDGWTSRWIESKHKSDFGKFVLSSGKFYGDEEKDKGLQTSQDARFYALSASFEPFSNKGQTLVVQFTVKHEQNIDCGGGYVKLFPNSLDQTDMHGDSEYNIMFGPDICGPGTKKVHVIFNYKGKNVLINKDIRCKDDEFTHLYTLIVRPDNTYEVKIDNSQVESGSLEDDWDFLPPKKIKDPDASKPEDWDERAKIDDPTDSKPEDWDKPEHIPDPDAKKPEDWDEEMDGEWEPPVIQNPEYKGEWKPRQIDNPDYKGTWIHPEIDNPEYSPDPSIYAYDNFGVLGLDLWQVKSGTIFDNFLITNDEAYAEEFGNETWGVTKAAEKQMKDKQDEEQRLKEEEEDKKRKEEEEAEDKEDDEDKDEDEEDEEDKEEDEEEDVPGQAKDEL
# Pyruvate dehydrogenase E1 component, sequence (P0AFG8 whole entry): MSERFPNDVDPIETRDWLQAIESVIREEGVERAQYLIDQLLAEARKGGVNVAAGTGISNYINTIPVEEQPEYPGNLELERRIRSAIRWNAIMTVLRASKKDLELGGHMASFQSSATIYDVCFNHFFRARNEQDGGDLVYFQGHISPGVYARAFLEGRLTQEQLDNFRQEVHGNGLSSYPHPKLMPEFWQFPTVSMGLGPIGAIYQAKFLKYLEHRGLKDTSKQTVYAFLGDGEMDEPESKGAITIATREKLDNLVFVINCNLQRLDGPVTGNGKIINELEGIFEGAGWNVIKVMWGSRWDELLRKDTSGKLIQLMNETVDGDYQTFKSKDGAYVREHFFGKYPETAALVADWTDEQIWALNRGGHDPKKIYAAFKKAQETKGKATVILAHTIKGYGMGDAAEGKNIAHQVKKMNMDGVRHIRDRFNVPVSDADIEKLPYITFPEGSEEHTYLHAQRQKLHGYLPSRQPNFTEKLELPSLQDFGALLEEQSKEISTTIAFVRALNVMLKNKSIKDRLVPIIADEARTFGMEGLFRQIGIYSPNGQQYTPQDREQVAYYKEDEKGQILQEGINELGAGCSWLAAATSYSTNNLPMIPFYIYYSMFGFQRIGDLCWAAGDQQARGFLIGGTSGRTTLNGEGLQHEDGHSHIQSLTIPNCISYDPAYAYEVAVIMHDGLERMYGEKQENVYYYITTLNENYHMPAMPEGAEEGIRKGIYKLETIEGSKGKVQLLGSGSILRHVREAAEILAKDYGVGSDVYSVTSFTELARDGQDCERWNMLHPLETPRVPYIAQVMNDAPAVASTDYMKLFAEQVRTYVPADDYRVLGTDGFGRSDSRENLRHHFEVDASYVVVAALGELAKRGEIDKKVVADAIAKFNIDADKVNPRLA
# Protein disulfide-isomerase, P07237, sequence (P07237 whole entry): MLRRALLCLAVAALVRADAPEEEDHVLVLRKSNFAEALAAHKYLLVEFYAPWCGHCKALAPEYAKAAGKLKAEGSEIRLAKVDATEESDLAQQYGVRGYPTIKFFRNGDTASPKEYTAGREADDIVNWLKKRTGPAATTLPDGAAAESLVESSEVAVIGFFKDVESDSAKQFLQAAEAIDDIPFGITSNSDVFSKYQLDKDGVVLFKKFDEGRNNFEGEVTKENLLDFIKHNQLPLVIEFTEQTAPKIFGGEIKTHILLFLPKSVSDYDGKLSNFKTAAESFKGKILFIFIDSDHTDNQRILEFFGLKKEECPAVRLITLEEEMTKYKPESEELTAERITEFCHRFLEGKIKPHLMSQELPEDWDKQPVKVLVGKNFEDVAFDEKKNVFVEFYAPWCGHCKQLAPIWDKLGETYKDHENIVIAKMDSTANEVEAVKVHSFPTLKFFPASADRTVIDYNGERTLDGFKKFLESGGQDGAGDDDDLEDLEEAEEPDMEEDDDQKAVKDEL
# Dihydrolipoyllysine-residue succinyltransferase component of 2-oxoglutarate dehydrogenase complex, sequence (P0AFG6 whole entry, one chain of several): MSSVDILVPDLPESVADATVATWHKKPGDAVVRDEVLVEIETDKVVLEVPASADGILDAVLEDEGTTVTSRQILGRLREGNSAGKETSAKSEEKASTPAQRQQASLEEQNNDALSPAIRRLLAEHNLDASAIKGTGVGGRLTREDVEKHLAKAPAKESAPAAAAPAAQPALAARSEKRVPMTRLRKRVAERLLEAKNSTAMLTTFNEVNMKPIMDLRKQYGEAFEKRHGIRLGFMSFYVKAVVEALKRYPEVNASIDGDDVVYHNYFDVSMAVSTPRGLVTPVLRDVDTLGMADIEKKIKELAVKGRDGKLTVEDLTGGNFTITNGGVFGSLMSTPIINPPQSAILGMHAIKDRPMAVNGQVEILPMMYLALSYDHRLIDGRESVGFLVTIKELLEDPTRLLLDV
# Myosin-9, sequence (P35579 whole entry): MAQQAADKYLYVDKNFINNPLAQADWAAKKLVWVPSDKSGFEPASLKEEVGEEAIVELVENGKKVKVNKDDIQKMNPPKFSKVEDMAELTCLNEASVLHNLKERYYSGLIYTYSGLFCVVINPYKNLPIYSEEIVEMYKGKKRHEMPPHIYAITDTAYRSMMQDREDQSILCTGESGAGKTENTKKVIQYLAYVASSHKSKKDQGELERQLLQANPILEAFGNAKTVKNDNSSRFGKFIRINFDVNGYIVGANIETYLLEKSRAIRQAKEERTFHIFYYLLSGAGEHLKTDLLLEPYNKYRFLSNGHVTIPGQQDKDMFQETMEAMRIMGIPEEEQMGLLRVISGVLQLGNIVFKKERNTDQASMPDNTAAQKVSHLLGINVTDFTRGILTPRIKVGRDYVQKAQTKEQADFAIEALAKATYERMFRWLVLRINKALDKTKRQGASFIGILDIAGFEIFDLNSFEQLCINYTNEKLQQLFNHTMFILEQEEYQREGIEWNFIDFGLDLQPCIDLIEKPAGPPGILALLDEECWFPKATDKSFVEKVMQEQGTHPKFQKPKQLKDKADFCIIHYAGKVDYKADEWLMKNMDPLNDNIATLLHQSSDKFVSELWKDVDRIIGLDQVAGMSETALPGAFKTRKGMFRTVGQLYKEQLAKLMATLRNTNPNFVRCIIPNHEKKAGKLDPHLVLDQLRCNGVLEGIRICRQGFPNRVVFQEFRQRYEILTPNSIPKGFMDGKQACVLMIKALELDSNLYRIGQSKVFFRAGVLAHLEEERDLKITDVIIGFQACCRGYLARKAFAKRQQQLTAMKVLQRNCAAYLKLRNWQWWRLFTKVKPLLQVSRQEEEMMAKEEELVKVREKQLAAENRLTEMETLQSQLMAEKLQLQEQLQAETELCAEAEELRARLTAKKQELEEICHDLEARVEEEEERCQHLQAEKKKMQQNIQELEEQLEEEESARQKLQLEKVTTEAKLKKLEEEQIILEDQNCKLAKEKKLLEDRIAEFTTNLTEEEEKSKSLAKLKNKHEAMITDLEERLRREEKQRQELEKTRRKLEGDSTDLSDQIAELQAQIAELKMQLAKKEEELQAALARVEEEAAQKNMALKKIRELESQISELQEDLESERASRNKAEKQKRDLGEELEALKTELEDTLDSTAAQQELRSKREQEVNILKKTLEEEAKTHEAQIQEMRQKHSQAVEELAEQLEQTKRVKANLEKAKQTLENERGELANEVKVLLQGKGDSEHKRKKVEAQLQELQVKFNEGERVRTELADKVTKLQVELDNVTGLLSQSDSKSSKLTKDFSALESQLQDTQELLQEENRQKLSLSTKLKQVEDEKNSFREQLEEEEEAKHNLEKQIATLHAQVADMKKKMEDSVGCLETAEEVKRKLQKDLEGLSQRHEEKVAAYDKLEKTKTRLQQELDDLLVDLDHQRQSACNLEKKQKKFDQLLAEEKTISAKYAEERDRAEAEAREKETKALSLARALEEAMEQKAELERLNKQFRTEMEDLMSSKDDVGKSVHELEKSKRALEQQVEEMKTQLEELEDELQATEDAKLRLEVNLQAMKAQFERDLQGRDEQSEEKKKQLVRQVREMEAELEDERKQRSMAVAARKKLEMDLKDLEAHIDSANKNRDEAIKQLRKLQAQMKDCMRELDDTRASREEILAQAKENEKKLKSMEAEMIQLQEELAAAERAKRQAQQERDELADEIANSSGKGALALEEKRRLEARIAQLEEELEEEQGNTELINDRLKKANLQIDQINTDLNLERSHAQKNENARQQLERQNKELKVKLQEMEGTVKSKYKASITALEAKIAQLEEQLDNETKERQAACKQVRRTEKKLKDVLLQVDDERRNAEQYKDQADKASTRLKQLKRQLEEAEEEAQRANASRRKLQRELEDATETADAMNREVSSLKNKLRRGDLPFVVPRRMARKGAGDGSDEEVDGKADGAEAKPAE
# Phenylalanine--tRNA ligase alpha subunit, sequence (P08312 whole entry): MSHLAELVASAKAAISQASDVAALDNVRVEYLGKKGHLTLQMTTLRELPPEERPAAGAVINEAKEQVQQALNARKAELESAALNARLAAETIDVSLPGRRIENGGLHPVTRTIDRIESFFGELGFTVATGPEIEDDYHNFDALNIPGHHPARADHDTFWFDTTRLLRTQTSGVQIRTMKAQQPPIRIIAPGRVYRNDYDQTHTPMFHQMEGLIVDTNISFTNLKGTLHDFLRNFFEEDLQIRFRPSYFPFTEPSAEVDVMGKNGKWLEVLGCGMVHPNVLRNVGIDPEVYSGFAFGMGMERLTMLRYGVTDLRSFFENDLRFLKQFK
# Autonomous glycyl radical cofactor, sequence (P68066 whole entry): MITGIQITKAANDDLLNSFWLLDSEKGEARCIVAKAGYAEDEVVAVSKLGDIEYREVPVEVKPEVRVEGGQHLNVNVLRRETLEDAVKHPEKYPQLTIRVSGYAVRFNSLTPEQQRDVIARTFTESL
# Annexin A4, sequence (P09525 whole entry): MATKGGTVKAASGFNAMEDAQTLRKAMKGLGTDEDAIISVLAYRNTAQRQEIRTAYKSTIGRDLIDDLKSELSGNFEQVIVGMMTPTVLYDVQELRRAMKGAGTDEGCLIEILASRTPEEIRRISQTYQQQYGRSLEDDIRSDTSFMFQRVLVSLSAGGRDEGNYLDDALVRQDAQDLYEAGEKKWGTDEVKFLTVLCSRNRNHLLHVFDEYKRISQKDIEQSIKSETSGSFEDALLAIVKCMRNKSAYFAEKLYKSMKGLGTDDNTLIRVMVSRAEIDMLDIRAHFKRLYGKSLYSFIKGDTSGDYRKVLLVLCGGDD
substance,measurement,setting,value
"14-3-3 protein epsilon, P62258",listed as a hit,[1],yes
"Heat shock protein HSP 90-beta, P08238",listed as a hit,[2],yes
"Ras-related protein Rab-11B, Q15907",listed as a hit,[3],yes
"Annexin A6, P08133",listed as a hit,[4],yes
"Eukaryotic translation elongation factor 1 epsilon-1, O43324",listed as a hit,[5],yes
"Formate acetyltransferase 1, P09373",listed as a hit,[6],yes
"Peptidyl-prolyl cis-trans isomerase B, P23284",listed as a hit,[7],yes
"Protein disulfide-isomerase A4, P13667",listed as a hit,[7],yes
"Casein kinase II subunit beta, P67870",listed as a hit,[8],yes
"Protein GrpE, P09372",listed as a hit,[9],yes
"Charged multivesicular body protein 1b, Q7LBR1",listed as a hit,[10],yes
"DNA-binding protein HU-alpha, P0ACF0",listed as a hit,[11],yes
"Dihydrolipoyllysine-residue acetyltransferase component of pyruvate dehydrogenase complex, P06959",listed as a hit,[12],yes
same,listed as a hit,[13],yes
"Dihydrolipoyl dehydrogenase, P0A9P0",listed as a hit,[14],yes
same,listed as a hit,[13],yes
"2-oxoglutarate dehydrogenase E1 component, P0AFG3",listed as a hit,[14],yes
"Protein disulfide-isomerase, P07237",listed as a hit,[15],yes
same,listed as a hit,[16],yes
"3-ketoacyl-CoA thiolase FadA, P21151",listed as a hit,[17],yes
"Glutamate synthase [NADPH] large chain, P09831",listed as a hit,[18],yes
"Glycine--tRNA ligase alpha subunit, P00960",listed as a hit,[19],yes
"Integration host factor subunit alpha, P0A6X7",listed as a hit,[20],yes
"Myosin regulatory light polypeptide 9, P24844",listed as a hit,[21],yes
"Phenylalanine--tRNA ligase beta subunit, P07395",listed as a hit,[22],yes
"Succinate--CoA ligase [ADP-forming] subunit beta, P0A836",listed as a hit,[23],yes
"Transketolase 1, P27302",listed as a hit,[24],yes
"Protein ElaB, P0AEH5",listed as a hit,[25],yes
"Myosin-9, P35579",listed as a hit,[26],yes
